Measurements taken from PubChem BioAssay AID2284202 (EPA ToxCast).
The source made the active and inactive calls. Rule for the calls: active = hit-call score of the fitted dose curve at least 0.9, where 1 is the maximum; inactive = score below 0.9.

Target: human Dopamine Transporter (DAT), SLC6A3 (gene 6531) (UniProt Q01959)
Assay: ERF_FR_TR_hSLC6A3: Eurofins (ERF) Radioligand Binding LeadHunter Assay for human Dopamine Transporter (DAT) Antagonism, conducted at France lab site
Description: ERF_FR_TR_hSLC6A3 is a biochemical, single-readout assay that uses extracted gene-proteins in a cell-free assay. Measurements were taken 2 hour after chemical dosing in a 96-well plate. See DAT Human Dopamine Transporter Binding (Antagonist Radioligand) Assay, Cerep.ERF_FR_TR_hSLC6A3 is an assay component calculated from the ERF_FR_TR_hSLC6A3 assay. It is designed to measure radioligand binding using a type of binding reporter as detected by scintillation counting with radiometry technology.Data from the assay component ERF_FR_TR_hSLC6A3 was analyzed at the assay endpoint, ERF_FR_TR_hSLC6A3, in the positive analysis fitting direction relative to DMSO as the negative control and baseline of activity. Using a type of binding reporter, loss-of-signal activity can be used to understand changes in binding as they relate to gene SLC6A3. To generalize the intended target to other relatable targets, this assay endpoint is annotated to the transporter intended target family, where the subfamily is SLC6 / Monoamine.
Human cells are incubated for 120 minutes at 4C with [3H]BTCP (4 nM) ligand and BTCP as control inhibitor. Test Sample Requirements: Minimum for 1) Screen: 60 ul of 10 mM stock -OR- 1 mg (pre-weighed) for 10 uM final testing. 2) Dose Response: 90 ul of 10 mM stock -OR- 1 mg (pre-weighed) for a top concentration at 10 uM.

Chain of human Dopamine Transporter (DAT), SLC6A3 (gene 6531) (Q01959 whole entry, looked up): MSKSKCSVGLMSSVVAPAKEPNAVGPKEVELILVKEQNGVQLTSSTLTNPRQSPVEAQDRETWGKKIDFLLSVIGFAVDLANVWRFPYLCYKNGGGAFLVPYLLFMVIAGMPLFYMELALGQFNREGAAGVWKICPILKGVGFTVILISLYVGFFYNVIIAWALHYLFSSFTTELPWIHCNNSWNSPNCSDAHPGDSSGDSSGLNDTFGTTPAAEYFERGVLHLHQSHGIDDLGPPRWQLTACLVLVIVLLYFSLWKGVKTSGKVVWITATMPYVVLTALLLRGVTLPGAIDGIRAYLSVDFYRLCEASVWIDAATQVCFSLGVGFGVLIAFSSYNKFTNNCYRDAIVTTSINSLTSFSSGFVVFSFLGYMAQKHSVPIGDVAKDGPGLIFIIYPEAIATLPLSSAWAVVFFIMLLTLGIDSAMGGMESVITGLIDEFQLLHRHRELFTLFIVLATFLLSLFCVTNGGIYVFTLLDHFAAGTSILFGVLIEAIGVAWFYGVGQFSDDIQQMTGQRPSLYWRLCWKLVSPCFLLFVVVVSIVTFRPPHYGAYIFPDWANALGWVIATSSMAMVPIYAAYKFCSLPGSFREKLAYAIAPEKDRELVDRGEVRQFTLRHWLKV

Row | Structure (SMILES) | AC50
1 | O=C(/C=C/c1ccc(O)cc1)CC(=O)/C=C/c1ccc(O)cc1 | 2890 nM (active)
2 | COc1cc(CCC(=O)CC(=O)CCc2ccc(O)c(OC)c2)ccc1O | 2970 nM (active)
